The structures appear in SMILES notation. Inconclusive results are not listed. Entries that show only a call come without a potency. The source made the active and inactive calls. The call rests on the fitted dose curve; in most records, active means well fitted inhibition curve with a large enough effect; inconclusive means small, poorly fitted or top-dose-only effect; inactive means flat fitted curve, though single readings scatter.

Sequence of Calcium and integrin-binding protein 1 (Homo sapiens) (Q99828 whole entry, looked up): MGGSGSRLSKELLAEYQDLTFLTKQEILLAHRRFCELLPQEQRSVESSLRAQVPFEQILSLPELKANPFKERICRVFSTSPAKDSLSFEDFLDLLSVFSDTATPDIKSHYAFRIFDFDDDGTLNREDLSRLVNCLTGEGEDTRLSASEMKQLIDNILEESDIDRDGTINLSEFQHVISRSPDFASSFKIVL

The test concerns the target Calcium and integrin-binding protein 1 (Homo sapiens) (UniProt Q99828). Kind of test: Primary qHTS for Identification of Calcium Integrin Binding Protein 1 (CIB1) Competitor (AID 1508620). Further: top concentration of the series differs between compounds. The conditions noted are these: CIB1-GST / FITC-alphaIIb peptide fluorescence polarization; series mostly up to 57.7 µM. In a few lines: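 Fluorescence polarization competition: GST-tagged CIB1 (1 uM final) preincubated with compound 15 min at room temperature, then FITC-labelled alphaIIb peptide (100 nM final) added. After 15 min at room temperature, polarization read at Ex 480/Em 540.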
Consider `C/C=C(\C)C(=O)OC[C@H]1O[C@H](O[C@H]2O[C@H](CO)[C@@H](O)[C@H](O)[C@H]2O[C@@H]2O[C@H](CO)[C@@H](O)[C@H](O)[C@H]2O)[C@H](O[C@@H]2O[C@H](CO)[C@@H](O)[C@H](O)[C@H]2O)[C@@H](O)[C@@H]1O`, for which the Potency entry is “inactive”.

`CC1=C2CC(O)(C(C)(C)O)C(O[C@@H]3O[C@H](CO)[C@@H](O)[C@H](O)[C@H]3O)CC(C)C2CC1=O` (stereo not given in full): the Potency result was “inactive”.

Regarding `CC1(C)C[C@@H]2[C@H](C1)[C@@]1(C)C[C@]13C(O)OC[C@]3(O)[C@H]2O` (stereo not given in full), the Potency result is “inactive”.

Consider `C/C(=C\CCC(C)CCO)C(=O)OC[C@H]1O[C@@H](O[C@@H]2OC=C(C(=O)O)[C@H]3CC[C@](C)(O)[C@@H]23)C(O)[C@@H](O)C1O` (stereo not given in full), for which the Potency entry is “inactive”.

Turning to `OC[C@@]1(O)CO[C@@H](OC[C@H]2O[C@@H](OCc3ccccc3)[C@H](O)[C@@H](O)[C@@H]2O)[C@@H]1O`, the Potency result was “inactive”.

`O=C(OC1C=C(CO)C2C(OC3OC(CO)C(O)C(O)C3O)OC=CC12O)c1ccc(O)cc1` (stereo not given): the Potency entry was “inactive”.

Turning to `COC(=O)C1=COC(O[C@@H]2O[C@H](CO)[C@@H](O)[C@H](O)[C@H]2O)C2C(C)C(=O)CC12` (stereo not given in full), the Potency result is “inactive”.

`C=CC(C)(O)CC/C=C(\C)C(=O)O[C@@H]1[C@@H](O)[C@H](OC(C)(C=C)CC/C=C(\C)C(=O)O)O[C@H](CO)[C@H]1OC(=O)/C(C)=C/CCC(C)(O)C=C` (stereo not given in full): the Potency entry was “inactive”.

In the case of `COC(=O)C1=COC(O[C@@H]2O[C@H](CO)[C@@H](O)[C@H](O)[C@H]2O)[C@@H]2[C@@](C)(O)[C@@H](OC(=O)/C=C/c3ccccc3)C[C@]12O` (stereo not given in full), the Potency result is “inactive”.

In the case of `C[C@]1(O)CC[C@@H]2C(C(=O)O)=CO[C@@H](O[C@@H]3O[C@H](COC(=O)/C=C/c4ccc(O)c(O)c4)[C@@H](O)[C@H](O)[C@H]3O)[C@@H]21`, the Potency result was “inactive”.

For `CC1(C)CC[C@]2(C(=O)O[C@@H]3O[C@H](CO)[C@@H](O)[C@H](O)[C@H]3O)CC[C@]3(C)C(=CCC4[C@@]5(C)C[C@H](O)[C@H](O[C@@H]6OC[C@@H](O)[C@H](O)[C@H]6O)[C@@](C)(CO)C5CC[C@]43C)C2C1` (stereo not given in full), the Potency entry is “inactive”.

As for `CC1=CC2=C(C)C(=O)[C@](C)(O)[C@H](O)C2=CO1`, the Potency entry is “inactive”.

Take `O=C(/C=C/c1ccc(O)cc1)O[C@H]1[C@H](OC2CCCCC2O)O[C@H](CO)[C@@H](O)[C@@H]1O` (stereo not given in full): the Potency entry was “inactive”.

For the compound `COC(=O)c1c(CC=C(C)C)c(OC2OC(CO)C(O)C(O)C2O)c2ccccc2c1OC1OC(CO)C(O)C(O)C1O` (stereo not given), the Potency result was “inactive”.

Turning to `CC1CC(O)/C=C/C(O)/C=C\C(=O)O1` (stereo not given), the Potency entry was “inactive”.

With `COC(=O)[C@]1(C)CCC[C@@]2(C)[C@@H]3CC[C@@H]4C[C@@]3(CC[C@@H]21)C[C@H]4C(=O)O`, the Potency entry was “inactive”.

For `CC1(C)[C@@H]2CC=C(CO[C@@H]3O[C@H](CO[C@@H]4OC[C@H](O)[C@H](O)[C@H]4O)[C@@H](O)[C@H](O)[C@H]3O)[C@H]1C2`, the Potency result was “inactive”.

As to `CCCC/C=C\CCCCCc1cc(=O)c2ccccc2n1C`, the Potency result is “inactive”.

As for `COc1ccc(C2OCC3C(c4cc(OC)c5c(c4)OCO5)OCC23)cc1OC` (stereo not given), the Potency entry was “inactive”.

For the compound `O=C(/C=C/c1ccc(O)cc1)OC[C@H]1O[C@H](O[C@@]2(CO)O[C@@H](CO)[C@H](O)[C@H]2O)[C@H](O)[C@@H](O)[C@@H]1O`, the Potency result was “inactive”.

Regarding `CC(=O)/C=C/C1C(C)CC(O[C@@H]2O[C@H](CO)[C@@H](O)[C@H](O)[C@H]2O)CC1(C)C` (stereo not given in full), the Potency result was “inactive”.

For the compound `CCC(C)C(C(=O)O)N1Cc2c(OCC=C(C)C)c(C)c(OC)c(C(=O)O)c2C1=O` (stereo not given), the Potency result is “inactive”.

Consider `CC(=O)OC1C(O)C(C)(O)C(/C=C/C(=O)O)C2(C)CCCC(C)(C)C12` (stereo not given), for which the Potency result is “inactive”.

Take `CC(=O)OCC1OC(O[C@H]2CC[C@]34C[C@]35CC(O)[C@]3(C)[C@@H]([C@H](C)CC/C=C(\C)C(=O)O)C(O)C[C@@]3(C)C5CC[C@H]4C2(C)C)C(O)C(O)C1OC1OCC(O)C(O)C1O` (stereo not given in full): the Potency entry was “inactive”.

As for `COc1cc(CO)cc(OC)c1O[C@@H]1O[C@H](CO)[C@@H](O)[C@H](O)[C@H]1O`, the Potency result is “inactive”.

Consider `C[C@H]1CC[C@H]2[C@@H](C=C[C@@](C)(O)[C@]2(C)C(=O)CCO)C1`, for which the Potency result is “inactive”.

For `C[C@@H]1C[C@H]2OC(=O)[C@@]3(C)CCC[C@](C)(C23)[C@@]1(O)CCC1=CC(=O)OC1O` (stereo not given in full), the Potency result is “inactive”.

`C=C1C2(C)CC3C4(C)OC(C5OC56C4=CC(=O)OC6(C)C)C3(C)C13C(=O)OC(C)C3(O)C2=O` (stereo not given): the Potency result is “inactive”.

In the case of `C=C(C(=O)O)[C@@H]1CC[C@@]2(C)CCC[C@@](C)(O)[C@@H]2C1`, the Potency result is “inactive”.

For the compound `C[C@@H]1[C@H]2[C@H](O[C@@H]3O[C@H](CO)[C@@H](O)[C@H](O)[C@H]3O)OC=C(C(=O)O)[C@H]2C[C@@H]1OC(=O)/C=C/c1ccc(O)cc1`, the Potency entry is “inactive”.

Source of the values: PubChem BioAssay (NCATS).
